Records with an inconclusive call do not appear. Calls of active or inactive are those of the source. Calls follow the shape of the dose curve; as a rule, active = well fitted inhibition curve with a large enough effect; inconclusive = small, poorly fitted or top-dose-only effect; inactive = flat fitted curve, though single readings scatter. Where a SMILES comes first, the peptide text is derived from it. Bridges are numbered along the chain shown (N, C = ends). [ ]: non-standard residue; d: D form. The star is where a group is joined. Dab(CH2SO3H) = N[C@@H](CCNCS(=O)(=O)O)C(=O)O; X3 = CC[C@@H](C)CCCCC(=O)*; Dab = NCC[C@H](N)C(=O)O
Each compound was assayed on astro (assay: Drug repurposing screens with cells derived from glioblastoma tumor samples (AID 1345199; also: nearly all actives have a fitted effect of over 40% in size)). Settings: viability, ATP luminescence, 48 h; series mostly up to 45.9 µM; activity, negative = cell killing: at the top concentration.
Description: CD133+ cells were isolated from GBM patient biopsies and cultured as neurospheres. Neurospheres from four patients were used to screen the NCATS pharmaceutical collection (NPC) library of approved drugs and bioactive compounds. […] The neurospheres were incubated with drugs for 48 hours in 1536-well format, then assayed with an ATP content cell viability assay. […] These hits were cherry picked to confirm activity in the four original GBM lines screened plus three other slower growing GMB lines (unable to yield enough cells for a full primary screen). Variable activities of the confirmed primary hits in the different GBM patient lines were observed. The patient line 206 responded to the greatest number of compounds and line 923 responded to the least amount of active compounds.
% is scaled to controls: 0 for no effect and ±100 for the full control effect; potency is read from the fitted curve at half-maximal effect.

Row | SMILES | activity, negative = cell killing | Potency
1 | CCCCCCCC/C=C\CCCCCCCC(=O)O | -21.7% (inactive) | –
2 | Cc1ccccc1 | -15.4% (inactive) | –
3 | O=S(=O)(O)O | -26.1% (inactive) | –
4 | NCc1ccccc1CC(=O)N[C@@H]1C(=O)N2C(C(=O)O)=C(CSc3nnnn3CC(=O)O)CS[C@H]12 | -22.4% [at 21.2 µM] (inactive) | –
5 | COc1ccc(CCNC[C@H](O)c2ccc(O)cc2)cc1OC | -15.7% (inactive) | –
6 | CN1Cc2c(N)cccc2C(c2ccccc2)C1 (stereo not given) | -22.7% (inactive) | –
7 | CCCC(=O)O[C@]1(C(=O)COC(C)=O)CC[C@H]2[C@@H]3C[C@H](F)C4=CC(=O)C=C[C@]4(C)[C@@]3(F)[C@@H](O)C[C@@]21C | -17.1% (inactive) | –
8 | Cc1cc(C(=O)NNCc2ccccc2)no1 | -7.86% [at 21.2 µM] (inactive) | –
9 | CO[C@@H]1[C@@H](O[C@@H]2O[C@H](C)[C@@H](O[C@H]3C[C@@](C)(O)[C@@H](O)[C@H](C)O3)[C@H](N(C)C)[C@H]2O)[C@@H](CC=O)C[C@@H](C)[C@@H](O[C@@H]2CC[C@H](N(C)C)[C@@H](C)O2)/C=C/C=C/C[C@@H](C)OC(=O)C[C@H]1O | -18.7% [at 21.2 µM] (inactive) | –
10 | COc1cc([C@@H]2c3cc4c(cc3[C@@H](O[C@@H]3O[C@@H]5CO[C@@H](C)O[C@H]5[C@H](O)[C@H]3O)[C@H]3COC(=O)[C@H]23)OCO4)cc(OC)c1O | -27.5% (inactive) | –
11 | O=C(O)CCC(=O)C(=O)O | -11% (inactive) | –
12 | C[C@]12C=CC(=O)C=C1CC[C@@H]1[C@@H]2[C@@H](O)C[C@@]2(C)[C@H]1CC[C@]2(O)C(=O)COC(=O)CCC(=O)O | -15.1% (inactive) | –
13 | O=C(O)C[C@H](O)C[C@H](O)/C=C/c1c(C2CC2)nc2ccccc2c1-c1ccc(F)cc1 | – | 0.398 µM (active)
14 | CC(Oc1ccccc1)C(=O)N[C@@H]1C(=O)N2[C@@H]1SC(C)(C)[C@@H]2C(=O)O (stereo not given in full) | -8.67% [at 21.2 µM] (inactive) | –
15 | CCOC(=O)O[C@]1(C(=O)COC(=O)CC)CC[C@H]2[C@@H]3CCC4=CC(=O)C=C[C@]4(C)[C@H]3[C@@H](O)C[C@@]21C | -7.16% [at 21.2 µM] (inactive) | –
16 | Cc1cn([C@H]2C[C@H](O)[C@@H](CO)O2)c(=O)[nH]c1=O | 4.13% (inactive) | –
17 | OC[C@H]1O[C@@H](n2cnc3c2NC=NC[C@H]3O)C[C@@H]1O | -2.45% (inactive) | –
18 | CCCCC/C=C\C/C=C\CCCCCCCC(=O)O | -12.8% (inactive) | –
19 | CO[C@H]1C[C@@H]2CC[C@@H](C)[C@@](O)(O2)C(=O)C(=O)N2CCCC[C@H]2C(=O)O[C@H]([C@H](C)C[C@@H]2CC[C@@H](OCCO)[C@H](OC)C2)CC(=O)[C@H](C)/C=C(\C)[C@@H](O)[C@@H](OC)C(=O)[C@H](C)C[C@H](C)/C=C/C=C/C=C/1C | – | 25.1 µM (active)
20 | CC[C@@H](C(=O)[C@@H](C)[C@@H](O)[C@H](C)CCc1ccc(C)c(O)c1C(=O)O)[C@H]1O[C@](CC)([C@H]2CC[C@](O)(CC)[C@H](C)O2)C[C@@H]1C | – | 7.08 µM (active)

Row | SMILES | activity, negative = cell killing | Potency
21 | COC(=O)C1=C(C#N)NC(C)=C(C(=O)OC(C)C)C1c1cccc([N+](=O)[O-])c1 (stereo not given) | -15.7% (inactive) | –
22 | CCCCCCOc1ccc(C(=N)N(CCCC)CCCC)c2ccccc12 | – | 17.8 µM (active)
23 | CC(=O)O[C@]1(C(C)=O)CC[C@H]2[C@@H]3CCC4=CC(=O)CC[C@]4(C)[C@@]3(F)[C@@H](O)C[C@@]21C | -21.2% (inactive) | –
24 | CCCCCCCC(=O)O | -23% (inactive) | –
25 | CC[C@@]1(O)C(=O)OCc2c1cc1n(c2=O)Cc2cc3c([N+](=O)[O-])cccc3nc2-1 | – | 1.26 µM (active)
26 | CCOC(C)=O | -17% (inactive) | –
27 | O=C(O)C1CCCN1 (stereo not given) | -17.4% (inactive) | –
28 | Clc1cc(Cl)c(OCC#CI)cc1Cl | -26.7% (inactive) | –
29 | C#C[C@]1(O)CC[C@H]2[C@@H]3CCC4=CCCC[C@@H]4[C@H]3C(=C)C[C@@]21CC | – | 35.5 µM (active)
30 | CC[C@H]1OC(=O)C[C@@H](O)[C@H](C)[C@@H](O[C@@H]2O[C@H](C)[C@@H](O)[C@H](N(C)C)[C@H]2O)[C@@H](CCN2C[C@H](C)C[C@H](C)C2)C[C@@H](C)C(=O)/C=C/C(C)=C/[C@@H]1CO[C@@H]1O[C@H](C)[C@@H](O)[C@@H](OC)[C@H]1OC | -12.8% (inactive) | –
31 | CC[C@@H](C)CCCCC(=O)N[C@@H](CCNCS(=O)(=O)O)C(=O)N[C@H](C(=O)N[C@@H](CCNCS(=O)(=O)O)C(=O)N[C@H]1CCNC(=O)[C@H]([C@@H](C)O)NC(=O)[C@H](CCNCS(=O)(=O)O)NC(=O)[C@H](CCNCS(=O)(=O)O)NC(=O)[C@H](CC(C)C)NC(=O)[C@@H](CC(C)C)NC(=O)[C@H](CCNCS(=O)(=O)O)NC1=O)[C@@H](C)O (X3-[Dab(CH2SO3H)]T[Dab(CH2SO3H)][Dab][Dab(CH2SO3H)][dL]L[Dab(CH2SO3H)][Dab(CH2SO3H)]T; lactam 4-C) | -21.5% (inactive) | –
32 | Nc1nc(N)c2nc(CNc3ccc(C(=O)N[C@@H](CCC(=O)O)C(=O)O)cc3)cnc2n1 | -1.38% (inactive) | –
33 | O=C(O)c1cc(=O)c2c3nc4ccccc4oc-3cc(=O)c2[nH]1 | -16.4% (inactive) | –
34 | CC[N+](CC)(CC)CCC(O)(c1ccccc1)C1CCCCC1 (stereo not given) | -13.6% [at 21.2 µM] (inactive) | –
35 | CO[C@H]1C=CO[C@@]2(C)Oc3c(C)c(O)c4c(O)c(c5c(c4c3C2=O)=NC2(CCN(CC(C)C)CC2)N=5)NC(=O)/C(C)=C\C=C/[C@H](C)[C@H](O)[C@@H](C)[C@@H](O)[C@@H](C)[C@H](OC(C)=O)[C@@H]1C | -20.6% (inactive) | –
36 | Cc1c(C)c2c(c(C)c1O)CC[C@@](C)(CCC[C@H](C)CCC[C@H](C)CCCC(C)C)O2 | – | inactive
37 | CC(C)=O | -14.3% (inactive) | –
38 | CC(=O)OCC(=O)[C@@]12OC3(CCCC3)O[C@@H]1C[C@H]1[C@@H]3CCC4=CC(=O)C=C[C@]4(C)[C@@]3(F)[C@@H](O)C[C@@]12C | -9.4% (inactive) | –
39 | CCN(CC)CCOc1ccc(-c2nc3cc(Cl)ccc3s2)cc1 | – | 20 µM (active)
40 | CC(NNC(=O)c1ccccc1)c1ccccc1 (stereo not given) | -9.8% (inactive) | –

Source: PubChem BioAssay (NCATS)
